NS1 inh: blocks influenza NS1 protein function; AID 2326; Potency, µM (titrated, usually from 46.1 µM), without a hit: at the highest dose activity, positive = more growth; actives 0.4% (n = 270,000); calls by dose curve; further: potency means the concentration at half of the fitted maximal effect; actives are rising curves; nearly all actives have a fitted effect of over 50% in size
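Read-out: OD600 growth recovery of NS1-expressing budding yeast. Cells grown overnight at 30C in -URA glucose medium, washed, resuspended and diluted 1:100 in 2% galactose assay medium, pH 6.0. Same strain lacking NS1 served as positive control.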
CHX counter: counter-screen hit for Shiga toxin inhibitors, cycloheximide. cell reporter, cycloheximide protein synthesis inhibition counterscreen. max response, %. actives 12% (n = 300,000). AID 2314; in the data active means max response mostly above about 13%, no sharp cut-off; inactive means mostly below about 14%; further: read at 38.3 µM for the half of the compounds with a filed dose; 0% is about no effect
Shiga toxin inh: Shiga toxin inhibition. actives 9.2% (n = 290,000). AID 2315. Vero cells, Shiga toxin protein synthesis inhibition reporter. inhibition, % at 38.7 µM; in the data active means inhibition mostly above about 28%, no sharp cut-off; inactive means mostly below about 43%; further: 0% is about no effect
LmPK inhibitor: LmPK (Leishmania mexicana) enzyme inhibition | Potency, µM (titrated, usually from 57.5 µM), for inactives: top-dose activity change, negative = inhibition, most hits filed as inhibitors | Q27686 | purified LmPK, Kinase-Glo ATP luminescence, 1 h | actives 0.37% (n = 290,000); further: potency means the concentration at half of the fitted maximal effect; on the % scale 0 is the no-effect control and ±100 the full control effect
Target sequence (Q27686 whole entry, looked up): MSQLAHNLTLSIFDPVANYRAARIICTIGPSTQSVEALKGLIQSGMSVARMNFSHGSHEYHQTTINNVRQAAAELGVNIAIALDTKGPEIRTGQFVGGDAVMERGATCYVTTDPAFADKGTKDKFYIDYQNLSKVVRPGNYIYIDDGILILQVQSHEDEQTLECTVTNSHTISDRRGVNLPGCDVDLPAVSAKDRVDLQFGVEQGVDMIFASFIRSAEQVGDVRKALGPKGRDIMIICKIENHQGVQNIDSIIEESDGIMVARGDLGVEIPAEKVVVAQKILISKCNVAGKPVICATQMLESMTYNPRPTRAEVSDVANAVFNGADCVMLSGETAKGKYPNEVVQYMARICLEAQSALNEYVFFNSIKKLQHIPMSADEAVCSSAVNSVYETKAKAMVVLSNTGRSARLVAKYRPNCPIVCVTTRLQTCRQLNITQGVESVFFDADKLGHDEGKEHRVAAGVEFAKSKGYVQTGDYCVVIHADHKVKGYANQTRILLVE
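Purified LmPK (0.1 nM) converted ADP (0.1 mM) to ATP with PEP (0.5 mM) in imidazole buffer pH 7.2 with KCl and MgCl2, 1 h at room temperature. ATP was read by Kinase-Glo luminescence; data normalized to uninhibited and no-enzyme controls.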
SARS PLpro yeast: blocks SARS-CoV papain-like protease in a yeast assay | S. cerevisiae expressing SARS-CoV PLpro, growth rescue | Potency, µM (titrated, usually from 32.9 µM), without a hit: at the top dose activity, positive = growth rescue, actives largely listed as activators | actives 0.19% (n = 330,000) | AID 485353; calls by dose curve; further: potency means the concentration at half of the fitted maximal effect; 0% is about no effect; nearly all actives have a fitted effect of over 55% in size
TbPYK inhibitor: blocks Trypanosoma brucei pyruvate kinase | Q57TT1 | TbPYK enzyme, Kinase-Glo Plus ATP luminescence, 45 min | Potency, µM (doses to about 76.8 µM), inactives show at the highest dose activity, negative = inhibition, actives largely listed as inhibitors | actives 0.12% (n = 410,000) | AID 624173; further: potency means the concentration at half of the fitted maximal effect; on the % scale 0 is the no-effect control and ±100 the full control effect; nearly all actives have a fitted effect of over 50% in size
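Assay buffer: 50 mM TEA pH 7.2, 100 mM KCl, 10 mM MgCl2, 0.05% BSA, 0.01% Tween-20. Pyruvate kinase from T. brucei plus substrate met compound, then ADP (130 uM final). Luminescence was read post 45 min RT.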
* marks the source's active call; other numbers are inactive results; ? = inconclusive; / = not tested or not shown; + = active, no number; [ ] = another dose, or the depositor's remark. The sample as a whole holds a higher share of hits than the screen did. Unless noted, the call rests on the fitted dose curve; in most records, active means well fitted curve in the direction sought with a large enough effect; inconclusive means small, poorly fitted or top-dose-only effect, or another doubt; inactive means no such curve, though single readings can be large; an effect the other way counts as inactive or inconclusive.

SMILES	NS1 inh	CHX counter	Shiga toxin inh	LmPK inhibitor	SARS PLpro yeast	TbPYK inhibitor
Cc1cc(NC(=O)C(=O)c2cn(C)c3ccccc23)no1	/	18*	42	6%	-1%	2%
COc1ccc(NC(=S)NC(=O)c2ccccc2)cn1	-21%	69*	132*	-1%	-2%	-4%
CC(C)Oc1cccc(NC(=O)C2(C)CCN2C(=O)C(C)C)c1 (centres undefined)	/	/	/	/	/	-16%
CN(Cc1nc2ccccc2c(=O)[nH]1)Cc1nc2ccsc2c(=O)[nH]1	/	2	-16	-1%	0%	-4%
NC(=O)N/N=C/C=C/c1ccccc1	-2%	-2	51	-1%	-1%	1%
COc1ccc(C)cc1NC(=O)C(Cc1ccccc1)NS(=O)(=O)c1ccc(Br)s1 (centres undefined)	/	/	/	/	/	4%
Cc1ccc2cc3cc(C(=O)N4CCN(C(=O)c5ccco5)CC4)sc3nc2c1	-8%	19*	28	0%	-3%	-18%
CC1(C)CC(=O)c2sc(NC(=O)C(C)(C)C)nc2C1	2%	40*	92*	3%	1%	-7%
Cc1nn(-c2ccccc2)c2sc(C(=O)Nc3cccc(O)c3)cc12	/	/	/	/	/	3%
CN(C(=O)c1ccncc1)c1nnc(-c2ccccn2)s1	-6%	35*	75	4%	-6%	7%
C[C@H](CO)N1C[C@H](C)[C@@H](CN(C)C(=O)C2CC2)OCc2cnnn2CCCC1=O	/	/	/	/	/	-1%
CC1(C(=O)NS(=O)(=O)c2ccccc2Cl)CCN1C(=O)Cc1cccc2ccccc12 (centres undefined)	/	/	/	/	/	-10%
Nc1ccn(CCCN2CCN(C(=O)C3CC3)CC2)c(=O)n1	/	/	/	/	/	-8%
COc1ccc(CCC(=O)Nc2ccc(Br)cn2)cc1	?	38*	78	9%	4%	-25%
Cc1ccc(C2=Nn3c(COc4ccc(Cl)cc4)nnc3SC2CC(=O)O)cc1 (centres undefined)	?	-9	-4	-6%	7%	-3%
COc1cc2c(cc1NC(=O)COC(=O)C(CCSC)NC(=O)c1ccccc1Cl)oc1ccccc12 (centres undefined)	-2%	15	+	-1%	13%	-5%
COc1ccccc1CN1CCN(Cc2nc(-c3ccccc3)no2)CC1	7%	35*	99*	4%	0%	-9%
NC(=O)c1ccccc1N/C=C/C(=O)c1ccc(F)cc1	-146%	56*	98*	8.9µM*	-36%	-15%
O=C(O)c1cc(N/N=C/c2ccc3c(c2)OCO3)ccc1Cl	/	80*	+	-2%	4%	-7%
C=CCn1c(-c2csc(-c3ccccc3)n2)n[nH]c1=S	?	-3	-14	0%	/	-35%
COc1ccc(NC(=O)c2ccc(COc3ccccc3)o2)cc1	-12%	21*	24	1%	-4%	-25%
CCOC(=O)C1OC1C(=O)N[C@@H](CC(C)C)C(=O)NCCC(C)C (some centres undefined)	/	-5	-2	/	/	/
CCC(=O)N1CCCC(C)(C(=O)Nc2ccc(OC(F)F)cc2)C1 (centres undefined)	/	/	/	/	/	1%
Nc1nc(CN2CCN(Cc3ccccc3)CC2)nc(Nc2ccccc2)n1	-4%	5	-3	5%	-5%	1%
CC(C)(C)c1ccc(S(=O)(=O)NNC(=O)c2cc3ccccc3[nH]2)cc1	?	27*	54*	5%	-10%	0%
SMILES	NS1 inh	CHX counter	Shiga toxin inh	LmPK inhibitor	SARS PLpro yeast	TbPYK inhibitor
Cc1cccc(N2CCN(C(=O)CCc3c(C)nc4ncnn4c3C)CC2)c1C	/	/	/	/	/	2%
COCCNC(=O)c1cccc(OC2CCN(Cc3cccc(SC)c3)CC2)c1	14%	1	-8	2%	3%	0%
CN1CCc2c(sc3c2C(=O)NC(c2ccccn2)N3)C1 (centres undefined)	-4%	21*	2	2%	-2%	-11%
COc1ccccc1NC(=O)Cn1cnc2c(cnn2-c2ccccc2)c1=O	7%	-2	-12	1%	4%	2%
O=C(Cc1n[nH]c(=O)c2ccccc12)NC(c1ccccc1)c1ccccc1	13%	16*	39	9%	1%	13%
Cc1ccccc1-n1c(O)c(/C=C2/C(c3ccccc3)=Nc3ccccc32)c(=O)[nH]c1=O	-15%	54*	86*	0%	-84%	-12%
O=C(Nc1nc2ccc(F)cc2s1)c1ccccn1	-2%	-1	26	18µM*	-12%	?
CCOC(=O)N1CCN(Cc2nc(-c3cccc(C)c3)no2)CC1	-2%	12	14	-2%	6%	1%
CSc1ccccc1C(=O)C1CCCN(C(=O)CCc2cccnc2)C1 (centres undefined)	2%	24*	50	-4%	0%	-4%
Cc1cccc(NC(=O)c2ccc(S(=O)(=O)C(F)F)cc2)c1C	18%	16*	24	2%	8%	-2%
O=C(c1cc(COc2ccc(F)cc2Cl)on1)N1CC2C[C@@H]3CC1C[C@H](C2)C3	-18%	30*	102*	1%	-6%	1%
Cc1cccc(C(=O)OC(C)C(=O)Nc2ccc(S(=O)(=O)Nc3ncccn3)cc2)c1C (centres undefined)	/	/	/	/	-6%	-2%
Fc1cccc(CSc2ccc(-c3ccc4c(c3)OCO4)nn2)c1	1%	11	11	3%	12%	4%
O=C(COc1ccc2c(c1)OCO2)Nc1ccc2c(c1)oc1ccccc12	-13%	4	-1	0%	-3%	4%
O=C(Nc1nc2c(ccc3ccccc32)s1)c1cc([N+](=O)[O-])ccc1N1CCOCC1	5%	45*	73*	-1%	2%	/
COc1cccc(NC(=O)Nc2cccc(C(=O)O)c2)c1	5%	26*	47*	-23%	-1%	2%
CNC(=O)c1sc2nc(-c3ccc(OC)cc3)cn2c1C	-99%	86*	146*	5%	-11%	6%
Cc1scc(CN2CCN(c3ccccc3F)CC2)c1C	/	/	/	/	/	3%
O=C(CSc1ccccn1)N1CCc2ccccc21	/	40*	116*	?	-2%	-6%
COc1cc(NC(=O)c2cccc(Br)c2)nc(OC)n1	-8%	40*	71*	-8%	-2%	2%
Cc1ccc(C(=O)/C=C/NNC(=O)c2ccccc2O)cc1	13%	13	21	6%	-8%	0%
CN(C)c1ccc(C=C(C#N)C#N)cc1	-6%	0	-7	-1%	-20%	-7%
CN(C)C(=O)COc1ccc2ccc(=O)oc2c1	-1%	1	13	3%	5%	-5%
F/C(COc1ccc2c(c1)[nH]c1ccccc12)=C1/CN2CCC1CC2	/	36*	57*	/	/	-8%
O=C(C1CC=CCC1)N1CCN(S(=O)(=O)c2ccc(F)cc2)CC1 (centres undefined)	/	/	/	/	2%	2%
CCOc1ccc(-c2nc(SCC(=O)Nc3cc(F)ccc3F)n3[nH]c(=O)cc3n2)cc1	/	/	/	/	/	-8%
COc1ccc(C(=O)NCCn2cc(SCC(=O)Nc3cccc(C)c3)c3ccccc32)cc1	/	/	/	/	/	-5%
O=C(Nc1ccc(S(=O)(=O)NCc2ccco2)cc1)c1ccc2ccccc2n1	2%	89*	51*	1%	4%	-7%
CCNC(=S)N/N=C/c1ccc(OCC(=O)Nc2ccc(OC)cc2)c(OC)c1	20%	-1	-8	0%	6%	5%
